Test results as given in PubChem BioAssay AID1159580 (chemical genetic matrix, 2015).
The whole screen tested about 5,500 compounds, of which about 2,000 (36%) were called active. Inconclusive results (about 18%) are left out. No stated cut-off is given here; in the data, active means normalized growth mostly below about 0.91 (no sharp cut-off); inconclusive means no clear call, values can overlap the other calls; inactive means mostly above about 0.92. Some of the results follow.

Test: chemical genetic growth profiling, strain panel (AID 1159580);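 further: tested at 20 µM; growth read once vehicle control cultures reached saturation at 30 °C; 1 = growth at the plate median or of vehicle wells; lower values mean less growth of the strain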
Conditions: growth OD

Measured: normalized growth

COc1c(C(=O)O)ccc2c1CCC(C)(C)O2
inactive: S. cerevisiae deletion strains, locus YBR021W, strain FUR4, hits give low values 1.03 | S. cerevisiae deletion strains, locus YBR229C, strain ROT2, hits give low values 1.02 | S. cerevisiae deletion strains, locus YCL029C, strain bik1, hits give low values 1.01 | S. cerevisiae deletion strains, locus YDL035C, strain GPR1, hits give low values 1.09 | S. cerevisiae deletion strains, locus YDL074C, strain BRE1, hits give low values 1.13 | S. cerevisiae deletion strains, locus YDL101C, strain DUN1, hits give low values 1.02 | S. cerevisiae deletion strains, locus YDL134C, strain PPH21, hits give low values 1.07 | S. cerevisiae deletion strains, locus YDL185W, strain tfp1, hits give low values 0.976 | S. cerevisiae deletion strains, locus YDL192W, strain arf1, hits give low values 1.03 | S. cerevisiae deletion strains, locus YDR101C, strain arx1, hits give low values 0.999 | S. cerevisiae deletion strains, locus YDR150W, strain NUM1, hits give low values 1.04 | S. cerevisiae deletion strains, locus YDR162C, strain NBP2, hits give low values 1.05 | S. cerevisiae deletion strains, locus YDR318W, strain mcm21, hits give low values 0.987 | S. cerevisiae deletion strains, locus YDR388W, hits give low values 0.987 | S. cerevisiae deletion strains, locus YDR502C, strain sam2, hits give low values 0.981 | S. cerevisiae deletion strains, locus YEL061C, strain CIN8, hits give low values 1.03 | S. cerevisiae deletion strains, locus YER110C, hits give low values 0.997 | S. cerevisiae deletion strains, locus YER155C, strain BEM2, hits give low values 0.984 | S. cerevisiae deletion strains, locus YER167W, strain BCK2, hits give low values 1.01 | S. cerevisiae deletion strains, locus YGL078C, strain dbp3, hits give low values 0.964 | S. cerevisiae deletion strains, locus YGL086W, strain mad1, hits give low values 1 | S. cerevisiae deletion strains, locus YGL248W, strain PDE1, hits give low values 1.06 | S. cerevisiae deletion strains, locus YGR078C, strain PAC10, hits give low values 1.06 | S. cerevisiae deletion strains, locus YGR135W, strain pre9, hits give low values 0.994 | S. cerevisiae deletion strains, locus YGR252W, strain gcn5, hits give low values 1.06 | S. cerevisiae deletion strains, locus YHR030C, strain SLT2, hits give low values 1.02 | S. cerevisiae deletion strains, locus YHR079C, strain IRE1 (second series), hits give low values 0.982 | S. cerevisiae deletion strains, locus YHR094C, strain hxt1, hits give low values 0.987 | S. cerevisiae deletion strains, locus YHR129C, strain ARP1, hits give low values 1.02 | S. cerevisiae deletion strains, locus YHR200W, strain rpn10, hits give low values 1 | S. cerevisiae deletion strains, locus YIL066C, strain RNR3, hits give low values 1.04 | S. cerevisiae deletion strains, locus YIL073C, strain SPO22, hits give low values 1.12 | S. cerevisiae deletion strains, locus YIL125W, strain kgd1, hits give low values 0.957 | S. cerevisiae deletion strains, locus YIR030C, strain dcg1, hits give low values 0.982 | S. cerevisiae deletion strains, locus YJL095W, strain BCK1, hits give low values 1.1 | S. cerevisiae deletion strains, locus YJL134W, strain LCB3, hits give low values 1.01 | S. cerevisiae deletion strains, locus YJL168C, strain set2, hits give low values 0.988 | S. cerevisiae deletion strains, locus YJL187C, strain SWE1 (second series), hits give low values 1.03 | S. cerevisiae deletion strains, locus YKL009W, strain mrt4, hits give low values 0.995 | S. cerevisiae deletion strains, locus YKL085W, strain MDH1 (second series), hits give low values 0.955 | S. cerevisiae deletion strains, locus YKL085W, strain MDH1, hits give low values 0.955 | S. cerevisiae deletion strains, locus YKL190W, strain CNB1, hits give low values 1.02 | S. cerevisiae deletion strains, locus YKR001C, strain vps1, hits give low values 1.04 | S. cerevisiae deletion strains, locus YLR039C, strain RIC1, hits give low values 1.19 | S. cerevisiae deletion strains, locus YLR058C, strain SHM2, hits give low values 1.04 | S. cerevisiae deletion strains, locus YLR102C, strain apc9, hits give low values 0.986 | S. cerevisiae deletion strains, locus YLR262C, strain YPT6, hits give low values 1.22 | S. cerevisiae deletion strains, locus YLR268W, strain sec22, hits give low values 0.989 | S. cerevisiae deletion strains, locus YLR330W, strain CHS5, hits give low values 1.03 | S. cerevisiae deletion strains, locus YLR342W, strain FKS1 (second series), hits give low values 1.07 | S. cerevisiae deletion strains, locus YLR371W, strain rom2, hits give low values 1.01 | S. cerevisiae deletion strains, locus YLR418C, strain cdc73, hits give low values 1.07 | S. cerevisiae deletion strains, locus YML016C, strain PPZ1, hits give low values 1.02 | S. cerevisiae deletion strains, locus YML032C, strain rad52, hits give low values 0.991 | S. cerevisiae deletion strains, locus YML124C, strain tub3, hits give low values 0.975 | S. cerevisiae deletion strains, locus YMR078C, strain ctf18, hits give low values 0.983 | S. cerevisiae deletion strains, locus YMR223W, strain ubp8, hits give low values 1 | S. cerevisiae deletion strains, locus YMR263W, strain SAP30, hits give low values 1.01 | S. cerevisiae deletion strains, locus YMR307W, strain GAS1, hits give low values 1.03 | S. cerevisiae deletion strains, locus YNL067W, strain RPL9B, hits give low values 0.992 | S. cerevisiae deletion strains, locus YNL233W, strain BNI4, hits give low values 1.08 | S. cerevisiae deletion strains, locus YNL250W, strain rad50, hits give low values 0.956 | S. cerevisiae deletion strains, locus YNL271C, strain bni1, hits give low values 0.995 | S. cerevisiae deletion strains, locus YNL298W, strain CLA4, hits give low values 0.993 | S. cerevisiae deletion strains, locus YNL307C, strain MCK1, hits give low values 0.989 | S. cerevisiae deletion strains, locus YNL322C, strain KRE1, hits give low values 1.02 | S. cerevisiae deletion strains, locus YNR052C, strain pop2, hits give low values 0.981 | S. cerevisiae deletion strains, locus YOL006C, strain TOP1, hits give low values 1.43 | S. cerevisiae deletion strains, locus YOL012C, strain htz1 0.918 | S. cerevisiae deletion strains, locus YOL147C, strain pex11, hits give low values 0.98 | S. cerevisiae deletion strains, locus YOR061W, strain CKA2, hits give low values 1.02 | S. cerevisiae deletion strains, locus YOR069W, strain VPS5, hits give low values 1.01 | S. cerevisiae deletion strains, locus YOR136W, strain idh2, hits give low values 0.993 | S. cerevisiae deletion strains, locus YOR144C, strain elg1, hits give low values 0.981 | S. cerevisiae deletion strains, locus YOR184W, strain ser1, hits give low values 1.04 | S. cerevisiae deletion strains, locus YOR316C, strain cot1, hits give low values 0.977 | S. cerevisiae deletion strains, locus YPL241C, strain CIN2, hits give low values 1.02 | S. cerevisiae deletion strains, locus YPR119W, strain clb2, hits give low values 0.983 | S. cerevisiae deletion strains, locus YPR141C, strain kar3, hits give low values 0.942 | S. cerevisiae deletion strains, locus YPR163C, strain tif3, hits give low values 0.986 | S. cerevisiae deletion strains, locus YPR167C, strain met16, hits give low values 0.98 | S. cerevisiae deletion strains, strain wtn01, hits give low values 1.01 | S. cerevisiae strains, strain wild type, hits give low values 1.06
active: S. cerevisiae deletion strains, locus YGR229C, strain SMI1, hits give low values 1.2 [resistant] | S. cerevisiae deletion strains, locus YKL068W, hits give low values 0.922
